# Data taken from PubChem BioAssay.
# Activity calls are given as the source filed them.
# Key:
# Albumin (Bos taurus) = Albumin (Bos taurus) (UniProt P02769); experiment: bovine serum albumin binders on microarray, profiling panel, artefact control for SMM control protein annotation, biochemical, small-molecule microarray, Alexa647 label, 635/667 nm fluorescence (AID 1118); details: BSA-A647 binding, fluorescence 635 nm, higher = more signal;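 note: score merges 667 nm emission intensity and signal-to-noise per printed compound spot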
# Chain of Albumin (Bos taurus) (P02769 whole entry, looked up): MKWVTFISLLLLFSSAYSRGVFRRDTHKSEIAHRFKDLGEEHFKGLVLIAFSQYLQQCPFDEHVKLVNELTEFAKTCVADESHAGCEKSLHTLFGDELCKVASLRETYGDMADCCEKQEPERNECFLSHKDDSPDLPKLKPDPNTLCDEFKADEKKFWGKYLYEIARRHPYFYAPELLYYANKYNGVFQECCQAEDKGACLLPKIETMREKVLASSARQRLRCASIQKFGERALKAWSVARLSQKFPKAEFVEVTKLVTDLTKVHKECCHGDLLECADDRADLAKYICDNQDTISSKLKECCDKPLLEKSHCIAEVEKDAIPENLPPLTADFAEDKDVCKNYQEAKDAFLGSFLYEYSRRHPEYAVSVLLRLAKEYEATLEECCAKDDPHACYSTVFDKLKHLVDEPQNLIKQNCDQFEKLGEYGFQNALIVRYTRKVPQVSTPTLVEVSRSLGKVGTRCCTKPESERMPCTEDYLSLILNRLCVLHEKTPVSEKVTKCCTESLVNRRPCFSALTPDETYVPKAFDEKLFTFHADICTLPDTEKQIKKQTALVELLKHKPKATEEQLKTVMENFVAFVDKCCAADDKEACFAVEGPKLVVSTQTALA
# [1] = small-molecule microarray binders of probe aXIP, primary screen, biochemical, NeuroSMM set, 635/667 nm fluorescence (AID 1119); details: higher = more signal, called active from +8 up or from −8 down;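 note: probe is the protein aXip251-270 applied at 1 µg/mL to compound-printed slides; binding of probe to printed compounds measured as 667 nm fluorescence plus signal to noise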
# [2] = small-molecule binders of probe aNOTCH3, primary screen, biochemical, small-molecule microarray, 635/667 nm fluorescence (AID 1120); details: higher = more signal;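 note: probe is a biotin-tagged antibody raised against NOTCH3 rather than NOTCH3 protein; score merges spot fluorescence near 667 nm with spot signal to noise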
# [3] = small-molecule binders of probe aNOTCH2, primary screen, biochemical, small-molecule microarray, 635/667 nm fluorescence (AID 1121); details: higher = more signal;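 note: score merges feature fluorescence read at 667 nm with its signal to noise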
# [4] = target: Carbonic anhydrase 2 (Homo sapiens) (UniProt P00918); experiment: CAII small-molecule binders, profiling panel, biochemical, small-molecule microarray, Alexa647-labelled CAII (AID 1122); details: CAII-A647 binding fluorescence, higher = more signal
# [5] = COS7 lysate on small-molecule microarray, probe aHis, 635 nm (AID 1123); details: COS7 cell lysate, fluorescence, higher = more signal;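 note: z-score combines 667nm fluorescence intensity with signal-to-noise per printed compound spot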
# [6] = compound binding in COS7 lysate, probe aLAP1, primary screen, cell lysate, small-molecule microarray (AID 1124); details: probe aLAP1, fluorescence, higher = more signal;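 note: lysate comes from COS7 cells expressing LAP1 and is applied at 0.3 µg/mL; score merges spot fluorescence near 667 nm with signal-to-noise over triplicate slides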
# Sam68 (KHDRBS1) = experiment: Sam68 small-molecule binders, primary screen, biochemical, small-molecule microarray, 635 nm fluorescence (AID 1125); details: small-molecule microarray binding, higher = more signal;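 note: score merges 667 nm channel intensity with signal to noise over triplicate slides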
# [7] = test system: Chordin-like protein 2 (CHRDL2); experiment: CHRDL2 small-molecule binders, primary screen, biochemical, small-molecule microarray, 635 nm fluorescence (AID 1126); details: small-molecule microarray binding, fluorescence 635 nm; higher = more signal;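 note: printed compound slides probed with Chrdl2 protein at 4 µg/mL for 1 h at 4 C; score merges 667 nm emission intensity with signal to noise over three replicate slides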
# [8] = target: Concanavalin-A (Canavalia ensiformis) (UniProt P02866); experiment: ConA small-molecule binders, primary screen, artefact control for SMM control protein annotation, biochemical, small-molecule microarray, Alexa647 label, 635 nm (AID 1127); details: ConA-A647 binding fluorescence, higher = more signal;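 note: z combines 667 nm emission intensity with signal-to-noise across three replicate slides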
# Chain of Concanavalin-A (Canavalia ensiformis) (P02866 whole entry, looked up): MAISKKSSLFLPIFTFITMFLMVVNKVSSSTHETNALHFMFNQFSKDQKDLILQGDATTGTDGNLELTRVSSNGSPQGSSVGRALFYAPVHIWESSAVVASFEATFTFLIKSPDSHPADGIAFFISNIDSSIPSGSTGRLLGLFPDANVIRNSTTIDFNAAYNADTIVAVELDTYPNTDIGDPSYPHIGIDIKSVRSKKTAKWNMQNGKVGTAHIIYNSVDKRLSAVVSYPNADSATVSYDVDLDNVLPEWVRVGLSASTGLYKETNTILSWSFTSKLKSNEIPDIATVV
SMILES,composite z-score (Albumin (Bos taurus)),composite Z-score [1],composite z-score [2],composite z-score [3],composite z-score [4],composite z-score [5],composite z-score [6],composite z-score (Sam68 (KHDRBS1)),composite z-score [7],composite z-score [8]
CCCNC(=O)[C@@]1(C)c2ccccc2C(=O)N(c2ccc(C)cn2)[C@H]1c1ccc(CO)cc1,-0.0296,0.164 (inactive),-0.246,-0.108,0.699,-0.604,-0.105,-0.264,0.0286,-0.283
COC(=O)[C@@]1(Cc2ccc(OC)cc2)[C@H]2c3cc(C(=O)N4CCCC4)n(CCO)c3C[C@H]2CN1C(=O)c1ccccc1,0.245,-0.423 (inactive),0.302,0.0918,0.847,2.46,0.57,0.827,-0.0307,0.716
O=C1N(CCS(=O)(=O)c2ccccc2)c2ccccc2[C@H]2OC(c3ccc(OCCCO)cc3)=N[C@@]12Cc1ccccc1,-0.154,1.47 (inactive),0.146,0.087,0.555,2.93,0.991,1.29,1.4,1.14
COCCOC(=O)N1C(=O)[C@@]2(c3cc(C#CC4(O)CCCCCC4)ccc31)[C@H](C(=O)N1CCc3cc(OC)c(OC)cc3C1)[C@H]1C(=O)O[C@H](c3ccccc3)[C@H](c3ccccc3)N1[C@@H]2c1ccc(OCCO)cc1,0.121,0.28 (inactive),-0.021,-0.0617,0.515,0.535,0.272,1.31,0.666,1.12
CCOC(=O)C[C@H]1[C@H](OC(=O)c2ccc(C(=O)c3ccccc3)cc2)[C@@H](NC(=O)CC(C)C)c2cc(OCCCO)ccc2N1C(=O)c1ccccc1,0.415,-0.24 (inactive),0.104,-0.0357,0.351,1.01,-0.0609,1.3,0.262,1.05
CC(C)(C)OC(=O)CC[C@@]1(C(=O)NCC(O)CO)N=C(c2ccc(OCCCO)cc2)O[C@@H]1c1ccccc1CN=[N+]=[N-] (stereo not given in full),0.347,-0.0662 (inactive),0.0297,0.124,0.836,1.34,0.398,0.941,0.333,0.922
Cc1ccccc1C(O)C1C=CC2C(=O)NC(=O)C2N1Nc1ccccn1 (stereo not given),0.65,0.497 (inactive),-0.15,-0.14,0.355,0.78,0.483,-0.805,0.102,-0.227
CN(C)CCCCCCNC(=O)[C@@H]1C[C@@H]2C(=O)N3CCC[C@H]3C(=O)N2[C@@H]1c1cccc(OCCO)c1,-0.694,0.759 (inactive),0.278,-0.13,0.591,2.73,0.87,1.31,1.42,1.13
COC(=O)C1=CC(CCCO)=CC(c2ccc(CN3CCCC3)cc2)N(Cc2cccc(OC(F)(F)F)c2)C=C1C(=O)OC (stereo not given),0.996,0.29 (inactive),0.133,-0.0502,0.387,2.21,0.612,1.3,-0.551,1.11
CC[C@@H]1C=C(C(=O)O)[C@H](c2ccccc2)N1S(=O)(=O)c1ccc(C)cc1,1.08,-0.12 (inactive),0.191,0.0167,0.8,2.24,1.38,0.95,-0.535,1.12
[N-]=[N+]=Nc1ccccc1C[C@]1(C(=O)O)COC(c2ccc(OCCCO)cc2)=N1,0.638,0.277 (inactive),0.0116,-0.0501,0.856,0.143,-0.165,-0.566,-1.31,-0.19
C=CC[C@@]1(C(=O)NCCCOC)N=C(c2ccc(OCCCO)cc2)O[C@@H]1c1ccccc1N=[N+]=[N-],0.896,-0.349 (inactive),0.356,-0.125,0.224,1.73,0.209,1.01,-0.325,0.562
C=C(COC)C(=O)CC[C@@H](OC(C)=O)c1cccc(OCCO)c1,-0.693,-0.0662 (inactive),-0.0647,-0.125,0.59,-0.591,-0.621,-0.873,-0.109,-0.797
